In the library only some 6.5% were active in any assay of this set; here they are far more common.
HCMV antiviral = blocks human cytomegalovirus replication. 410,000 tested, 4.5% active. activity change, negative = inhibition, % at 57.5 µM. HFF cells, HCMV-luciferase reporter, 72 h; active compounds read low; in the data active means activity change below about -60%; inconclusive means no clear call, values can overlap the other calls; inactive means above about -39%
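Human foreskin fibroblasts infected with luciferase-reporter HCMV at MOI 1 PFU/cell, compounds at two doses. Luciferase measured 72 h post infection; normalized to buffer-only basal and Salinomycin (10uM) controls.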
VACV mCherry inh = inhibitors of vaccinia virus infection (mCherry reporter signal). 310,000 tested, 0.63% active. Potency, µM (series often up to 36.5 µM), most hits filed as inhibitors. AID 720579. Vaccinia virus mCherry reporter infection, fluorescence; calls by dose curve; tested in A549 cells; further: nearly all actives have a fitted effect of over 35% in size
Lassa entry inh = Lassa virus entry inhibition; Lassa virus pseudotype entry inhibition, cell reporter; Potency, µM (doses to about 37.9 µM), hits mostly inhibitors; 300,000 tested, 1.2% active; calls by dose curve; tested in HEK293 cells; further: nearly all actives have a fitted effect of over 50% in size
Marburg entry inh = Marburg virus entry inhibition. 300,000 tested, 1.8% active. Marburg virus pseudotyped entry inhibition, cell reporter. Potency, µM (highest dose often 37.8 µM), hits mostly inhibitors; calls by dose curve; tested in HEK293 cells
Vaccinia Venus = inhibitors of vaccinia virus (Venus reporter) | Potency, µM (titrated, usually from 36.5 µM), most hits filed as inhibitors | Vaccinia virus Venus reporter expression, fluorescence | AID 720580 | 330,000 tested, 0.46% active; calls by dose curve; tested in A549 cells; further: nearly all actives have a fitted effect of over 30% in size
FMDV antiviral = blocks foot and mouth disease virus | FMDV antiviral cell-based qHTS | 410,000 tested, 1.2% active | Potency, µM (highest dose often 57.9 µM), most hits filed as inhibitors | AID 1159524; calls by dose curve; tested in HEK293T cells; further: read-out not given here; nearly all actives have a fitted effect of over 45% in size
A number is an active result; 0 = inactive; ? = inconclusive; - = not tested or not shown; ! = repeats disagree; [ ] = dose if it differs, or a comment.

SMILES	HCMV antiviral	VACV mCherry inh	Lassa entry inh	Marburg entry inh	Vaccinia Venus	FMDV antiviral
COc1cccc(-c2cc(C(=O)Nc3cc(C)n(Cc4ccc(Cl)cc4)n3)no2)c1	-80	-	0	?	-	?
COc1nc(-c2ccncc2)nc2ccccc12	0	0	0	0	0	0
Cc1cc(C)cc(-n2c(C)cc(C(=O)C(=O)Nc3ccccc3F)c2C)c1	0	0	0	0	0	0
CCCC1=Nc2cc(C(=O)NC3CCCC3)ccc2Sc2ccc(C)cc21	-78.7	0[7.34 µM]	?	?	0[7.34 µM]	0
COc1ccc(-c2nc3ccc([N+](=O)[O-])cc3o2)cc1	-92	0	0	?	0	0
O=C1NC(=O)N(Cc2ccccc2)C(=O)/C1=C\C=C\c1ccco1	-98	0	?	?	0	25µM
Cc1ccc(C(C)(C)C)c(OCCOCCN2CCCC2)c1	0	0	?	12µM	0	0
CCc1ccc(Nc2n[n+](-c3ccccc3)c(-c3cc(OC)c(OC)cc3Br)s2)cc1	0	?	-	-	?	0
COc1cccc(NC(=O)NC2CCCc3ccccc32)c1 (configuration not stated)	-67	0	0	?	0	0
O=C(Nc1cccc(OCc2cc(=O)n3ccccc3n2)c1)Nc1cccc(C(F)(F)F)c1	0	0	0	-	0	0
Brc1ccc(-[n+]2c(-c3ccccc3)cc(-c3ccccc3)cc2-c2ccccc2)cc1	-98	0	-	-	?	?
Cn1cnnc1Sc1cc(N2CCN(S(=O)(=O)c3ccccc3)CC2)ccc1[N+](=O)[O-]	0	-	0	0	-	0
CCN(CC)C(=O)CSc1nc2sc3c(c2c(=O)n1CCCOC)CCC3	-76	0	0	0	0	0
Cc1ccc([N+](=O)[O-])c(C(=O)Nc2cccnc2Cl)c1	0	0	-	-	0	0
Nc1nc(CSc2nnnn2-c2ccccc2)nc(N2CCCc3ccccc32)n1	0	?	?	?	0	28µM
CC(=O)c1c(C)[nH]c(C(=O)CN(C)CC(=O)Nc2ccccc2Cl)c1C	0	0	?	?	0	?
Cc1ccc(NC(=O)C(=Cc2ccc(C(=O)O)cc2)C(=O)Nc2ccc(C)cc2C)c(C)c1	-	-	-	-	-	11µM
Cc1ccccc1OCCn1cc(C(=O)O)c2ccccc21	0	0	0	0	0	0
Cc1ccc(OCCCCCCN2CCNCC2)c(Br)c1	-63	0	?	13µM	0	0
CC(=O)c1cn(CCOc2cc(C)ccc2C)c2ccccc12	0	0	0	1.58µM	0	?
COc1ccccc1OCCn1cc(C(=O)c2ccco2)c2ccccc21	0	?	0	?	0	25.1µM
COc1ccc(/C=C/C(=O)c2cc(F)ccc2OC(=O)c2ccccc2C)cc1OC	-86	?	?	5.2µM	?	25µM
CCC(CC)C(=O)Nc1ccc2nc(SCC(=O)N3CCc4ccccc43)sc2c1	0	0	0	?	0	?
COc1cc2ccc(=O)oc2cc1O	0	0	-	-	0	?
COCc1c(C(=O)N2CC3CCC2C3)cnn1-c1nccc(-c2ccccc2OC)n1 (configuration not stated)	-	0	-	-	0	0
SMILES	HCMV antiviral	VACV mCherry inh	Lassa entry inh	Marburg entry inh	Vaccinia Venus	FMDV antiviral
COc1ccccc1N(C)S(=O)(=O)c1ccc(C(=O)Nc2ccncc2)cc1	?	0	0	?	0	32µM
COc1ccc(NC(=O)N(C)[C@H]2C[C@H]3c4[nH]c5ccc(-c6ccc(OC)cc6)cc5c4CCN3C(=O)[C@H]2[C@H](C)O)cc1	-68	0	-	-	?	0
CCN(C(=O)c1ccc2c(=O)n3c(nc2c1)CCCCC3)c1cc(C)ccc1C	0	0	0	0	0	0
CS(=O)(=O)c1cccc(-c2nnc(NC(=O)c3ccc4ncsc4c3)o2)c1	0	0	0	0	0	0
COc1ccc(Cc2c(C)nc(N)nc2Cl)cc1	0	-	-	-	-	?
COc1ccc(NC(=O)Cc2coc3cc(C)c(C(C)C)cc23)cc1S(=O)(=O)N1CCOCC1	-67	?	?	?	?	0
Cn1cc(S(=O)(=O)N2CCCC2)cc1C(=O)Nc1ccc(F)cc1F	?	0	0	-	0	0
CCN(CC(=O)Nc1cccc(OC)c1)c1ncnc2sc(C)c(C)c12	-73.8	0	0	?	0	20µM
O=C1CC(/C=C/c2ccncc2)=Nc2ccccc2N1	-98.6	?	0	?	0	0
COc1ccc(CCNC(=O)c2ccc(Nc3nc4ccccc4n4nnnc34)cc2)cc1OC	-114	0	0	?	0	?

Assay outcomes: PubChem BioAssay, National Center for Advancing Translational Sciences (NCATS)
